The panel holds about 83,000 compounds, 20% with a hit somewhere; the sample as a whole holds those more often.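 Interpretation: 100, growth as untreated; towards 0, rising growth inhibition; 0, no net growth; 0 to -100, cell death. Compounds scoring below 10 were considered active.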 Activity calls are given as the source filed them.
How the values were obtained:
Experiment in all cases: NCI-60 one-dose screen, 48 h (100 = growth as untreated, 0 = no growth, -100 = all killed)
Details in all cases: 10 µM unless noted
SR leukemia = test system: SR leukemia
RPMI-8226 leukemia = test system: RPMI-8226 leukemia
OVCAR-8 ovarian = test system: OVCAR-8 ovarian
OVCAR-5 ovarian = test system: OVCAR-5 ovarian
OVCAR-4 ovarian = test system: OVCAR-4 ovarian
SK-OV-3 ovarian = test system: SK-OV-3 ovarian
IGROV1 ovarian = test system: IGROV1 ovarian
OVCAR-3 ovarian = test system: OVCAR-3 ovarian
HS 578T breast = test system: HS 578T breast
NCI/ADR-RES ovarian = test system: NCI/ADR-RES ovarian
T-47D breast = test system: T-47D breast
BT-549 breast = test system: BT-549 breast
MDA-MB-435 melanoma = test system: MDA-MB-435 melanoma
SW-620 colon = test system: SW-620 colon
MCF7 breast = test system: MCF7 breast
HCT-116 colon = test system: HCT-116 colon
HCC-2998 colon = test system: HCC-2998 colon
KM12 colon = test system: KM12 colon
MDA-MB-468 breast = test system: MDA-MB-468 breast

Measured: growth

N/C(=N\c1nc2ccc([N+](=O)[O-])cc2s1)NC(=O)Nc1ccccc1Cl
inactive: SR leukemia 23.6% | RPMI-8226 leukemia 60.7% | OVCAR-5 ovarian 38.2% | SK-OV-3 ovarian 24.2% | IGROV1 ovarian 55.8% | HS 578T breast 59.7% | NCI/ADR-RES ovarian 37.6% | T-47D breast 26.2% | BT-549 breast 25.9% | SW-620 colon 21.4% | MCF7 breast 36.5% | HCC-2998 colon 86.6% | KM12 colon 38.6%
active: OVCAR-8 ovarian 6.87% | OVCAR-4 ovarian -26.5% | OVCAR-3 ovarian -52.8% | MDA-MB-435 melanoma 5.83% | HCT-116 colon -2.76% | MDA-MB-468 breast 0%

Cn1cc(-c2cc(N)n3nc(-c4c[nH]c5ccccc45)cc3n2)c2cc(F)ccc21
active: RPMI-8226 leukemia 0.774% | OVCAR-8 ovarian -43.2% | SW-620 colon -76.8% | MCF7 breast -7.62% | HCT-116 colon -71.3% | HCC-2998 colon -65.5% | KM12 colon -33.9% | MDA-MB-468 breast 8.2%
inactive: SR leukemia 13.1% | OVCAR-5 ovarian 34.4% | OVCAR-4 ovarian 35.3% | SK-OV-3 ovarian 97.9% | IGROV1 ovarian 21.2% | OVCAR-3 ovarian 15.8% | HS 578T breast 79.5% | NCI/ADR-RES ovarian 19.1% | T-47D breast 15.8% | BT-549 breast 98.3% | MDA-MB-435 melanoma 14.6%

COc1cc(CNC(=O)[C@]23CCC(C)(C)CC2C2=CCC4[C@@]5(C)CCC(OC(C)=O)C(C)(C)C5CC[C@@]4(C)[C@]2(C)CC3)ccc1OCc1cn(-c2ccc(Cl)cc2Cl)nn1 (stereo partly specified)
inactive: SR leukemia 103% | RPMI-8226 leukemia 89.9% | OVCAR-8 ovarian 102% | OVCAR-5 ovarian 102% | OVCAR-4 ovarian 102% | SK-OV-3 ovarian 112% | IGROV1 ovarian 92.8% | OVCAR-3 ovarian 112% | HS 578T breast 100% | NCI/ADR-RES ovarian 120% | T-47D breast 85.1% | BT-549 breast 118% | MDA-MB-435 melanoma 105% | SW-620 colon 106% | MCF7 breast 86.5% | HCT-116 colon 98.2% | HCC-2998 colon 122% | KM12 colon 101%

CCOc1ccccc1[C@H]1C(C(=O)c2ccc(Cl)cc2)C2(N[C@@H]1c1ccccc1)C(=O)Nc1ccc(Br)cc12 (stereo partly specified)
active: SR leukemia -45.6% | RPMI-8226 leukemia 5.23% | OVCAR-5 ovarian -20.8% | IGROV1 ovarian 1% | OVCAR-3 ovarian -4.84% | HS 578T breast -5.81% | NCI/ADR-RES ovarian -46.7% | BT-549 breast -67.7% | MDA-MB-435 melanoma -59.3% | MCF7 breast -11.9% | HCT-116 colon -92.6% | HCC-2998 colon -22% | KM12 colon -9.26%
inactive: OVCAR-8 ovarian 12.1% | OVCAR-4 ovarian 13.7% | SK-OV-3 ovarian 24.4% | T-47D breast 13.2% | SW-620 colon 15.8%

CN(C)c1ccc(/C=C/c2n(Cc3ccc4ccccc4c3)c3ccccc3[n+]2Cc2ccc3ccccc3c2)cc1
active: SR leukemia -29.3% | RPMI-8226 leukemia -36.7% | OVCAR-8 ovarian -31.3% | OVCAR-5 ovarian -97.6% | OVCAR-4 ovarian -79% | SK-OV-3 ovarian -80.3% | IGROV1 ovarian -75.9% | OVCAR-3 ovarian -45.2% | HS 578T breast -46.3% | NCI/ADR-RES ovarian -80.7% | T-47D breast -55.3% | BT-549 breast -87.1% | MDA-MB-435 melanoma -94.7% | SW-620 colon -65.4% | MCF7 breast -67.3% | HCT-116 colon -62.7% | HCC-2998 colon -89.1% | KM12 colon -29.9%

COc1ccc(N=Nc2c(N)nn3c(N)c(C#N)c(-c4ccccc4)nc23)cc1
active: OVCAR-8 ovarian 8.3% | OVCAR-4 ovarian -13.4% | OVCAR-3 ovarian -6.99% | HS 578T breast -0.615% | NCI/ADR-RES ovarian 6.35% | BT-549 breast -16.7%
inactive: SR leukemia 73.8% | RPMI-8226 leukemia 13.8% | OVCAR-5 ovarian 72.8% | SK-OV-3 ovarian 13.1% | IGROV1 ovarian 20.8% | T-47D breast 16.4% | MDA-MB-435 melanoma 62.5% | SW-620 colon 66.2% | MCF7 breast 14.5% | HCT-116 colon 20.2% | HCC-2998 colon 65.2% | KM12 colon 45% | MDA-MB-468 breast 31.7%

O=c1[nH]c2ccccc2cc1CSc1ccccc1Nc1nccc(-c2ccc3c(c2)OCO3)n1
inactive: SR leukemia 103% | RPMI-8226 leukemia 92.2% | OVCAR-8 ovarian 46.8% | OVCAR-5 ovarian 99.5% | OVCAR-4 ovarian 25.4% | SK-OV-3 ovarian 82.7% | IGROV1 ovarian 99.2% | OVCAR-3 ovarian 83.9% | HS 578T breast 34.7% | NCI/ADR-RES ovarian 53.1% | T-47D breast 83.6% | BT-549 breast 67.6% | MDA-MB-435 melanoma 98.8% | SW-620 colon 93.2% | MCF7 breast 69.2% | HCT-116 colon 93.2% | HCC-2998 colon 116% | KM12 colon 99.3% | MDA-MB-468 breast 84.4%

CCC(=O)c1c2c(c3ccc4c5ccccc5ccc4n13)C(=O)c1ccccc1C2=O
active: MDA-MB-435 melanoma -89.8%
inactive: SR leukemia 71.8% | RPMI-8226 leukemia 95.8% | OVCAR-8 ovarian 96.1% | OVCAR-5 ovarian 122% | OVCAR-4 ovarian 88.2% | SK-OV-3 ovarian 105% | IGROV1 ovarian 75.6% | OVCAR-3 ovarian 75.9% | HS 578T breast 96.7% | NCI/ADR-RES ovarian 90.8% | T-47D breast 87.2% | BT-549 breast 114% | SW-620 colon 88.5% | MCF7 breast 54% | HCT-116 colon 92.6% | HCC-2998 colon 65.4% | KM12 colon 68.9% | MDA-MB-468 breast 88.6%

O=CNc1ccc(-n2cnc3cc(-c4ccc(O)cc4)ccc32)cc1
inactive: SR leukemia 55.9% | RPMI-8226 leukemia 66.1% | OVCAR-8 ovarian 82.4% | OVCAR-5 ovarian 94.7% | OVCAR-4 ovarian 74.9% | SK-OV-3 ovarian 111% | IGROV1 ovarian 118% | OVCAR-3 ovarian 68.6% | HS 578T breast 93.3% | NCI/ADR-RES ovarian 81.6% | T-47D breast 63.6% | BT-549 breast 93.3% | MDA-MB-435 melanoma 82.8% | SW-620 colon 101% | MCF7 breast 71.8% | HCT-116 colon 85.6% | HCC-2998 colon 102% | KM12 colon 32.4% | MDA-MB-468 breast 86.1%

CC(C)(C)c1cc(-c2cc(-c3ccccc3)[nH]c(=O)c2C#N)cc(C(C)(C)C)c1
inactive: SR leukemia 43.4% | RPMI-8226 leukemia 66.9% | OVCAR-5 ovarian 45.9% | SK-OV-3 ovarian 43.7% | IGROV1 ovarian 35.1% | OVCAR-3 ovarian 27.1% | NCI/ADR-RES ovarian 25.9% | T-47D breast 36.4% | MDA-MB-435 melanoma 56.9% | SW-620 colon 66.1% | MCF7 breast 71.8% | HCC-2998 colon 59.8% | KM12 colon 81.3% | MDA-MB-468 breast 37.8%
active: OVCAR-8 ovarian 7.14% | OVCAR-4 ovarian 5.22% | HS 578T breast -3.49% | BT-549 breast -3.78% | HCT-116 colon -35%

COc1cc(/C=N/NC(=O)c2ccc(OCc3nc4ccc(C)cc4[nH]3)cc2)cc(OC)c1OC
inactive: OVCAR-5 ovarian 88% | OVCAR-4 ovarian 71.9% | SK-OV-3 ovarian 106% | IGROV1 ovarian 50.5% | OVCAR-3 ovarian 29.5% | HS 578T breast 63.1% | NCI/ADR-RES ovarian 91.6% | T-47D breast 35.1% | BT-549 breast 45.4% | MDA-MB-435 melanoma 49.1% | SW-620 colon 40.7% | MCF7 breast 38.2% | HCT-116 colon 21.2% | HCC-2998 colon 65.5% | KM12 colon 57% | MDA-MB-468 breast 41.5%
active: SR leukemia 0.64% | RPMI-8226 leukemia 7.31% | OVCAR-8 ovarian -30.8%

NS(=O)(=O)c1ccc(N2N=C(c3ccc(NC(=O)Nc4ccccc4)cc3)CC2c2ccc(Br)cc2)cc1 (stereo unspecified)
inactive: SR leukemia 13%
active: RPMI-8226 leukemia 4.09% | OVCAR-8 ovarian -32.7% | OVCAR-5 ovarian -98.2% | OVCAR-4 ovarian -85.2% | SK-OV-3 ovarian -61.7% | IGROV1 ovarian -86.7% | OVCAR-3 ovarian -29.7% | HS 578T breast -24.5% | NCI/ADR-RES ovarian -83.4% | T-47D breast -73.8% | BT-549 breast -81.1% | MDA-MB-435 melanoma -93.8% | SW-620 colon -3.46% | MCF7 breast -79.1% | HCT-116 colon -68.1% | HCC-2998 colon -100% | KM12 colon -15.7% | MDA-MB-468 breast -95%

FC(F)(F)c1cc2c(Cl)ncnc2n1CCN1CCOCC1
inactive: RPMI-8226 leukemia 103% | OVCAR-8 ovarian 64.7% | OVCAR-5 ovarian 98.4% | OVCAR-4 ovarian 19.7% | SK-OV-3 ovarian 101% | OVCAR-3 ovarian 38.5% | HS 578T breast 95.8% | NCI/ADR-RES ovarian 81.4% | T-47D breast 96.2% | BT-549 breast 60.6% | MDA-MB-435 melanoma 86.4% | SW-620 colon 59.9% | MCF7 breast 89% | HCT-116 colon 31.7% | KM12 colon 96.4% | MDA-MB-468 breast 40.1%
active: SR leukemia -50.8% | IGROV1 ovarian -58.3% | HCC-2998 colon -26.6%

COc1sc(/C=N/NC(=O)c2[nH]c3ccc(Br)cc3c2-c2ccccc2)cc1Cl
inactive: SR leukemia 11.1% | RPMI-8226 leukemia 12.7% | OVCAR-4 ovarian 29.9% | SK-OV-3 ovarian 12.1% | T-47D breast 54.3%
active: OVCAR-8 ovarian -30.4% | OVCAR-5 ovarian -29.3% | IGROV1 ovarian -41.1% | OVCAR-3 ovarian 4.74% | HS 578T breast 7.66% | NCI/ADR-RES ovarian -48.7% | BT-549 breast -35.2% | MDA-MB-435 melanoma -10.1% | SW-620 colon -33.8% | MCF7 breast -26.6% | HCT-116 colon -43.5% | HCC-2998 colon -30.8% | KM12 colon -16.1% | MDA-MB-468 breast -6.37%

COc1ccccc1NC(=O)N/N=C/c1c[nH]c2ccccc12
inactive: SR leukemia 14.6% | RPMI-8226 leukemia 13.5% | OVCAR-8 ovarian 19.3% | OVCAR-5 ovarian 34.4% | OVCAR-4 ovarian 61.2% | SK-OV-3 ovarian 26.2% | IGROV1 ovarian 38.7% | HS 578T breast 23.8% | T-47D breast 36.2% | BT-549 breast 15.5% | SW-620 colon 35.9% | HCT-116 colon 10.4%
active: OVCAR-3 ovarian -32.1% | NCI/ADR-RES ovarian -9.65% | MDA-MB-435 melanoma -22.8% | MCF7 breast 6.55% | HCC-2998 colon 6.44% | KM12 colon 3.61% | MDA-MB-468 breast -6.01%

O=C(CSc1nc2c(c(=O)[nH]1)CCCC2)Nc1ccccc1C(=O)O
inactive: SR leukemia 88.5% | RPMI-8226 leukemia 104% | OVCAR-8 ovarian 109% | OVCAR-5 ovarian 106% | OVCAR-4 ovarian 125% | SK-OV-3 ovarian 106% | IGROV1 ovarian 110% | OVCAR-3 ovarian 91.7% | HS 578T breast 108% | NCI/ADR-RES ovarian 112% | T-47D breast 105% | BT-549 breast 117% | MDA-MB-435 melanoma 109% | SW-620 colon 116% | MCF7 breast 85.9% | HCT-116 colon 96.2% | HCC-2998 colon 123% | KM12 colon 103% | MDA-MB-468 breast 100%

Reference: PubChem BioAssay (NCI)
